From PubChem BioAssay
hNpr1 antagonist: human Npr1 receptor antagonism; P16066; HEK293 hNpr1 GloSensor cGMP, ANP-stimulated luminescence; Potency, µM (top dose mostly 46.3 µM), for the others: at the top dose activity change, negative = inhibition, hits mostly inhibitors; 76,000 tested, 1.6% active; AID 1347048; calls by dose curve; also: nearly all actives have a fitted effect of over 60% in size
Target sequence (P16066 whole entry, looked up): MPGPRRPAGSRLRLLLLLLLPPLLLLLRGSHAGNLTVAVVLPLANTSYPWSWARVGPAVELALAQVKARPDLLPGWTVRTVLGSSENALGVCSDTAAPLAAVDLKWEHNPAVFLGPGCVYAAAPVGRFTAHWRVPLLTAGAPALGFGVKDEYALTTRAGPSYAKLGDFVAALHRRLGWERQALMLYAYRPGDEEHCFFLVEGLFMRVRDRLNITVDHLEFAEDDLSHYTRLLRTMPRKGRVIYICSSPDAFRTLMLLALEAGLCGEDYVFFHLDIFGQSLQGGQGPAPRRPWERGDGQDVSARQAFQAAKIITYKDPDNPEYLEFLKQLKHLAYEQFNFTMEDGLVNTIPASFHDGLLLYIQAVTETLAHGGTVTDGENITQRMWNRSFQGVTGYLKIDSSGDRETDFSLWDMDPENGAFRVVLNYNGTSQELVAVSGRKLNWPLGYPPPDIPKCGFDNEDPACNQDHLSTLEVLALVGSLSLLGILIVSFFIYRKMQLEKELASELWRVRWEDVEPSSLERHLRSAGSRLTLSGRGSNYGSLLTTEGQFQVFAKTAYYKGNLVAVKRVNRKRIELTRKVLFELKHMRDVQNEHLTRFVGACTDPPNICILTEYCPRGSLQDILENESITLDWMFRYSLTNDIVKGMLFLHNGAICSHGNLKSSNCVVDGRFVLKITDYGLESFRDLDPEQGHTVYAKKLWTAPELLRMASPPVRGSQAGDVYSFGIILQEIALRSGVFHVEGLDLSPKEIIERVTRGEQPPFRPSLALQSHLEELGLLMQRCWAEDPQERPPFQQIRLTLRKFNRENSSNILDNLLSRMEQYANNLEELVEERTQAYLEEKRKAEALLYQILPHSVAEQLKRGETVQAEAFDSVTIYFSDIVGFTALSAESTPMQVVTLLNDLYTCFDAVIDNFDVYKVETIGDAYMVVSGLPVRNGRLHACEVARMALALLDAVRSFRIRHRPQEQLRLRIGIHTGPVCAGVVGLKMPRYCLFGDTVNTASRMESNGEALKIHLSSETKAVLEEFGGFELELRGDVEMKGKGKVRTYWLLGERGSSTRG
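Compound pre-incubated 30 min at room temperature on GloSensor-loaded HEK293 cells stably carrying hNpr1 and the pGS-40F cGMP biosensor. Stimulation uses hNppA at 0.1 nM final; luminescence is taken at baseline and 20 min post-agonist.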
Luciferase inh: blocks purified firefly luciferase enzyme activity | Potency, µM (top dose mostly 115 µM), usual class: inhibitors | P08659 | purified P. pyralis luciferase, luminescence, biochemical | AID 1347043 | 76,000 tested, 2.5% active; also: nearly all actives have a fitted effect of over 65% in size
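Cell-free enzyme assay, 10nM P. pyralis luciferase, luciferin and ATP each at 10uM. Inhibition profiled over a 6-point titration, read as luminescence.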
HEK cytotox: HEK 293 cell cytotoxicity; HEK 293 viability, ATP luminescence (CellTiter-Glo), 48-72 h; Potency, µM (top dose mostly 115 µM), for inactives: at the highest dose activity change, negative = cytotoxicity, most hits filed as inhibitors; 94,000 tested, 6.6% active; AID 1345083; also: nearly all actives have a fitted effect of over 60% in size
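qHTS cytotoxicity; HEK 293, 250 cells/well; compound pinned; 48 or 72 hr, 37 degree Celsius, 5% CO2, 95% humidity; CellTiter-Glo, 10 min RT; luminescence (ATP).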
GPT2 inh: GPT2 alanine aminotransferase inhibition; Q8TD30; Recombinant GPT2, coupled pyruvate oxidase/HRP Amplex Red fluorescence; Potency, µM (highest dose often 57.7 µM), without a hit: at the highest dose activity change, negative = inhibition, most hits filed as inhibitors; 100,000 tested, 0.25% active; AID 1671188; also: nearly all actives have a fitted effect of over 60% in size
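Recombinant GPT2 (10ng/uL) with 250uM a-KG and 2mM L-alanine, 30 min at room temperature, in HEPES pH 7.5 buffer. Pyruvate detected by pyruvate oxidase/HRP/Amplex Red fluorescence after 30 min in the dark; AOA (50uM) as positive control.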
3T3 cytotox: kills NIH 3T3 cells. NIH 3T3 viability, CellTiter-Glo ATP luminescence, 48-72 h. Potency, µM (doses to about 96.7 µM), for the others: top-dose activity change, negative = cytotoxicity, usual class: inhibitors. 94,000 tested, 4.3% active. AID 1345082; also: nearly all actives have a fitted effect of over 55% in size
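NIH 3T3 cells at 400 cells/well received 23 nL of compound by pintool and were incubated 48 or 72 h at 37 °C. Viability was read as ATP-coupled CellTiter-Glo luminescence.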
The depositor's hits bear a star; i = inactive; ? = inconclusive; · = no result given; [ ] = another dose, or the depositor's remark. Hits are enriched below; roughly 10% of the tested compounds scored in any of these assays. Unless noted, calls follow the shape of the dose curve; as a rule, active = well fitted curve in the direction sought with a large enough effect; inconclusive = small, poorly fitted or top-dose-only effect, or another doubt; inactive = no such curve, though single readings can be large; an effect the other way counts as inactive or inconclusive. % is scaled to controls: 0 for no effect and ±100 for the full control effect; potency is read from the fitted curve at half-maximal effect.

SMILES	hNpr1 antagonist	Luciferase inh	HEK cytotox	GPT2 inh	3T3 cytotox
Cc1nc(C)c(C(=O)N2CCC[C@H](n3c(=O)n(Cc4ccccc4)c4cccnc43)C2)s1	-8.3%	i	39.8µM*	i	-14.5%
COc1cccc(C(CC(=O)NCCc2ccc(OC)c(OC)c2)c2c[nH]c3ccccc23)c1 (centres undefined)	?	i	44.7µM*	-1.5%	?
O=C(Nc1ccc(Cl)cc1)N1CCCC1C(=O)N1CCCC1c1nc2ccncc2[nH]1 (centres undefined)	·	·	-3.2%	i	-25.4%
COc1ccc(-c2cc(C(=O)NCc3ccc(Cl)cc3)c3cnn(C)c3n2)cc1	·	·	?	i	?
Cc1nc(-c2ccc(Cl)cc2)n(Cc2cccc(C(F)(F)F)c2)c(=O)c1CCO	-7.2%	i	?	?	?
COc1ccc(-c2ccc3ncc(Nc4ccccc4)n3n2)cc1OC	0.8%[70.6 µM]	i	35.5µM*	?	20µM*
O=C(C1CCCCC1)N1CCC2(CC1)CC(N(Cc1ccc(F)cc1)C1CC1)CCO2 (centres undefined)	-20.7%	i	44.7µM*	-2.8%	?
CCc1cccc2c(C(CC(=O)NCC(C)C)c3ccc(OC)c(OC)c3)c[nH]c12 (centres undefined)	1.6%	i	-22.7%	i	-14.9%
CC1(C(=O)NCC2CC2)CCCc2cnc(Nc3ccccc3)nc21 (centres undefined)	-24.6%[70.6 µM]	i	?	1.8%[88.5 µM]	?
FC(F)(F)Oc1ccc(Nc2cnc3ccc(N4CCOCC4)nn23)cc1	-4.8%[70.6 µM]	i	50.1µM*	-23.7%[88.5 µM]	?
O=S1(=O)NC2(CCN(Cc3c[nH]c4ccccc34)C2)COc2ccncc21 (centres undefined)	·	·	1.7%	i	3.1%
Cc1nn(C)c(C)c1S(=O)(=O)N1CC[C@@H]2COCCN(C)[C@@H]2C1	·	·	-6.9%	i	-18.4%
Cc1ccc(C)c(-c2cc3c(=O)n(CCNC(=O)c4ccccc4)ccn3n2)c1	-12.7%	i	?	i	?
COc1ccc(CNC(=O)C2CCN(C(=O)c3nnn4c3COC(c3ccc(C)cc3)C4)CC2)cc1 (centres undefined)	3.5%	i	1.4%	i	i
CCOC(=O)c1cccc(NC(=O)c2ccc3c(c2)N(CC)C2CCCCCN2C3=O)c1 (centres undefined)	-24.2%	i	?	-2.0%	20µM*
COC(=O)[C@@H]1Cc2c([nH]c3ccccc23)[C@@H]2C[C@@H](NCCCn3ccnc3)C[C@@H](c3ccc(F)c(F)c3)N12	6.2%	i	25.1µM*	-0.4%	28.2µM*
Cn1cccc1-c1noc(C2CCN(Cc3noc(-c4ccccc4)n3)C2)n1 (centres undefined)	·	·	?	-10.4%	?
CCOc1cc(C(=O)N2CCN(c3cc(-c4ccc(Cl)cc4)[nH]n3)CC2)cc(OCC)c1OCC	-5.0%	i	35.5µM*	i	31.6µM*
Cc1ccc(CN2C[C@H]3CN(Cc4cccc(OC(F)(F)F)c4)CCN3C2=O)cc1	-18.1%[70.6 µM]	i	63.1µM*	-15.4%[88.5 µM]	44.7µM*
CCN1c2cc(C(=O)Nc3cccc(C(F)(F)F)c3)ccc2C(=O)N2CCCC21 (centres undefined)	-5.0%	i	?	i	35.5µM*
COC(=O)NC1CCN(Cc2cccc(-c3cccs3)c2)CC1	·	·	?	1.2%[88.5 µM]	?
CN1c2cc(C(=O)Nc3ccc(Br)cc3)ccc2C(=O)N2CCCCC21 (centres undefined)	-2.9%	31.6µM*	?	i	?
COc1ccnc(-c2nnc3ccc(Nc4cc(OC)c(OC)c(OC)c4)nn23)c1	2.2%[70.6 µM]	i	?	-14.3%[88.5 µM]	50.1µM*
COc1ccc(-c2cnc3[nH]cc(CC(=O)N4CCCC4)c3c2)cc1	?	22.4µM*	70.8µM*	?	7.94µM*
CNC(=O)c1cccc(-c2cnc3[nH]cc(CC(=O)NC4CCC4)c3c2)c1	2.4%[70.6 µM]	?	?	i	39.8µM*
SMILES	hNpr1 antagonist	Luciferase inh	HEK cytotox	GPT2 inh	3T3 cytotox
COc1ccccc1Cn1c(=O)c(C(=O)N2CCN(C(=O)c3ccc(F)cc3)CC2)nc2cccnc21	·	·	?	i	-23.9%
COc1ccc(C(=O)NC2CCN(C(=O)c3ccc(-c4ccccc4OC)cc3)CC2)cc1	·	·	?	1.5%	?
CN(CCc1noc(C2CN(S(=O)(=O)c3cccnc3)C2)n1)C(=O)C1CC1	·	·	-5.9%	i	-4.2%
COc1ccc(-c2onc(C)c2C(=O)NCCc2cccs2)cc1	-14.0%	i	35.5µM*	0.6%	-31.3%
COCCn1c(=O)n([C@H]2CCCN(C(=O)Cc3cccc(F)c3)C2)c2ncccc21	7.1%	i	i	i	2.7%
Cc1ccccc1C(=O)NC1CCN(c2nccc(Nc3ccccc3F)n2)CC1	·	·	20µM*	i	?
CCc1[nH]c2c(CNC(=O)C3(C)CCCCO3)cc(F)cc2c1C (centres undefined)	-2.3%	i	?	i	?
COCCNC(=O)C1CCCN(Cc2cccc(-c3ccsc3)c2)C1 (centres undefined)	·	·	-26.6%	·	?
COc1ccc(-c2ccc(C(=O)N3CCCC3)c(Cl)c2)nn1	·	·	?	·	31.6µM*
O=c1nc(-c2ccccn2)sc2ccccc12	·	·	·	-0.3%	·
COc1ccc(Cn2c3c(c(=O)n2Cc2ccccc2)CCN(CC2CCOC2)C3)cc1 (centres undefined)	-19.8%[70.6 µM]	i	-29.1%[172 µM]	2.7%[88.5 µM]	28.2µM*
COc1cccc(CN2C(=O)OC3(CCN(Cc4ccccn4)CC3)C2(C)c2cccnc2)c1 (centres undefined)	-0.4%	i	4.4%	-0.2%	?
O=C(c1ccccc1F)N1CCc2nc(C3CC3)nc(-c3ccc(Cl)cc3)c2C1	·	·	-16.9%	3.2%	?
COCc1ccc2c(c1)c(OC(C)(C)C(=O)N(C)C)nn2Cc1ccccc1	3.5%[70.6 µM]	i	-27.5%[172 µM]	i	?
CCC1CN(c2ccc(-c3nc(-c4ccc(OC)cc4)no3)cn2)CCN1C (centres undefined)	-3.7%	?	?	i	79.4µM*
COc1ccc(NC(=O)C2(C)CCCc3cnc(Nc4ccccc4)nc32)cn1 (centres undefined)	-21.0%[70.6 µM]	i	89.1µM*	-12.1%[88.5 µM]	79.4µM*
CC(C)CCN1C(=O)CC[C@]2(C(=O)N3CCN(c4ccc(F)cc4)CC3)CCCC[C@@H]12	-11.2%	i	?	-9.0%	?
COc1ccccc1CCC(=O)N1CCC2(CC1)NC(=O)N(c1ccccc1)N2	-8.2%	i	?	?	?
CC(C)CNC(=O)c1cc(-c2ccc(F)cc2)c2nncn2n1	·	·	?	i	44.7µM*
CCc1c(C)nc2c(-c3cnn(-c4cc(CO)ccn4)c3)c[nH]n2c1=O	·	·	·	i	·
Cc1cc(-c2ccnc(-c3nnc(C)n3-c3ccccc3)c2)ccn1	-0.4%[70.6 µM]	i	44.7µM*	4.9%[88.5 µM]	25.1µM*
COc1ccc(-c2noc([C@@H]3CCCN3C(=O)c3cc(Cl)ccc3OC)n2)cc1	-3.0%	i	25.1µM*	3.0%	?
COc1ccc(CCNC(=O)c2cc(-c3ccc(OC)cc3)nc3c2cnn3C)cc1	·	·	?	i	?
C[S+](=O)([O-])N1CCCC1C(=O)N1CCC2(CC1)CC(=O)Nc1ccccc1O2 (centres undefined)	·	·	-3.2%	i	i
